Results from PubChem BioAssay (NCI).
The panel holds about 79,000 compounds, 15% with a hit somewhere; the sample as a whole holds those more often. Activity calls are given as the source filed them. No stated cut-off is given here; in the data, active means growth inhibition above about 70%; inactive means the rest.

Key:
[1] = NCI Yeast Anticancer Drug Screen. Data for the wt1 strain (AID 149);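 further: 0% = growth of vehicle-treated wt1 cultures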; conditions: S. cerevisiae wt1 strain (SPY 50644) growth inhibition, hits give high values
Outline: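 The wt1 strain was treated with compounds, and growth was compared with vehicle-treated cultures to give inhibition.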

[2] = NCI Yeast Anticancer Drug Screen. Data for the rad50EPP+ strain (AID 151);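 further: 0% = growth of vehicle-treated control cultures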; conditions: S. cerevisiae rad50 mutant strain, hits give high values
Outline: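 Growth inhibition read against vehicle controls in rad50EPP+ yeast, a strain altered in DNA damage repair, after compound exposure.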

[3] = NCI Yeast Anticancer Drug Screen. Data for the mgt1 strain (AID 153); conditions: S. cerevisiae mgt1 mutant growth inhibition, hits give high values
Outline: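 mgt1 yeast grown with test compound; read-out is growth inhibition versus vehicle-treated cultures.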

[4] = NCI Yeast Anticancer Drug Screen. Data for the rad50 strain (AID 155);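 further: 0% = growth of vehicle-only cultures of the same strain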; conditions: S. cerevisiae rad50 strain growth inhibition, hits give high values
Outline: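 Cells are treated with compound, grown, and their growth is then scored against vehicle-only cultures of the same repair-deficient yeast strain.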

[5] = NCI Yeast Anticancer Drug Screen. Data for the mec2-1 strain (AID 157); conditions: S. cerevisiae mec2-1 strain, hits give high values
Outline: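 Yeast mec2-1 mutant treated with compound. Readout: growth inhibition vs vehicle controls.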

[6] = NCI Yeast Anticancer Drug Screen. Data for the rad14 strain (AID 159);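 further: 0% = growth of vehicle-treated control cultures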; conditions: S. cerevisiae rad14 strain growth inhibition, hits give high values
Outline: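 Readout: yeast growth inhibition, referenced to vehicle-only cultures. Strain bears a defined alteration in DNA damage repair.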

[7] = NCI Yeast Anticancer Drug Screen. Data for the sgs1 mgt1 strain (AID 161);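 further: 0% = growth of cultures given vehicle only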; conditions: S. cerevisiae sgs1 mgt1 strain, hits give high values
Outline: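 Inhibition of yeast growth, normalised to vehicle-treated controls, is reported for a strain bearing genetic alterations in DNA damage repair.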

[8] = NCI Yeast Anticancer Drug Screen. Data for the CLN2oe strain (AID 163);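 further: 0% = growth of vehicle-only control cultures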; conditions: S. cerevisiae CLN2oe strain, hits give high values
Outline: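 Read-out: yeast growth inhibition, expressed relative to vehicle-only controls. The strain bears an engineered cell-cycle alteration.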

[9] = NCI Yeast Anticancer Drug Screen. Data for the cln2 rad14 strain (AID 165);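 further: 0% = growth equal to vehicle treated cultures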; conditions: S. cerevisiae cln2 rad14 strain, hits give high values
Outline: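 cln2 rad14 yeast strain; compound exposure; growth inhibition read vs vehicle controls.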

[10] = NCI Yeast Anticancer Drug Screen. Data for the bub3 strain (AID 167); conditions: S. cerevisiae bub3 mutant strain, hits give high values
Outline: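 Part of a panel of yeast mutants defective in DNA damage repair or cell cycle regulation. Each strain is grown with compound, and inhibition is calculated relative to solvent-treated cultures.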

[11] = NCI Yeast Anticancer Drug Screen. Data for the wt2 strain (AID 169);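 further: 0% = growth of vehicle-treated yeast cultures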; conditions: S. cerevisiae wt2 strain growth inhibition, hits give high values
Outline: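 Read-out: growth inhibition versus vehicle-treated control cultures after compound exposure of the yeast strain.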

[12] = NCI Yeast Anticancer Drug Screen. Data for the mlh1 strain (AID 171);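 further: 0% = growth of vehicle-treated control cultures of the same strain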; conditions: S. cerevisiae mlh1 strain growth inhibition, hits give high values
Outline: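 Read-out: growth inhibition versus vehicle controls. Strain: engineered yeast with a defined DNA repair or cell cycle defect, compound-treated.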

[13] = NCI Yeast Anticancer Drug Screen. Data for the sgs1 strain (AID 173);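 further: 0% = growth of vehicle-only control cultures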; conditions: S. cerevisiae sgs1 mutant, hits give high values
Outline: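 Read-out: yeast growth inhibition relative to vehicle controls, following compound exposure of a strain with a defined DNA repair/cell cycle alteration.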

[14] = NCI Yeast Anticancer Drug Screen. Data for the mlh1 rad18 strain (AID 175); conditions: S. cerevisiae mlh1 rad18 strain growth inhibition, hits give high values
Outline: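 Yeast w/ defined DNA-repair lesions; compound exposure; growth vs vehicle controls → % inhibition.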

[15] = at 5.0 µM (retest, dose inferred, filed as 0.5)
[16] = at 50.0 µM (retest, dose inferred, filed as 5.0)

Measured: growth inhibition

CCCCOC(=O)CSSCC(=O)OCCCC
inactive: [1]; at 1.2 µM -7% | [1]; at 3.7 µM -2% | [1]; at 11.0 µM 13% | [2]; at 1.2 µM -17% | [2]; at 3.7 µM -5% | [2]; at 11.0 µM 45% | [3]; at 1.2 µM 16% | [3]; at 3.7 µM 10% | [3]; at 11.0 µM 45% | [4]; at 1.2 µM -11% | [4]; at 3.7 µM 2% | [4]; [15] 44% | [4]; at 11.0 µM 17% | [5]; at 1.2 µM -38% | [5]; at 3.7 µM -10% | [5]; [15] 48% | [5]; at 11.0 µM 7% | [6]; at 1.2 µM -11% | [6]; at 3.7 µM -13% | [6]; at 11.0 µM -3% | [7]; [15] 9% | [8]; at 1.2 µM 8% | [8]; at 3.7 µM 4% | [8]; at 11.0 µM 8% | [8]; at 33.0 µM 61% | [9]; [15] 32% | [10]; at 1.2 µM 14% | [10]; at 3.7 µM 14% | [10]; [15] 56% | [10]; at 11.0 µM 53% | [11]; at 1.2 µM -15% | [11]; at 3.7 µM -1% | [11]; at 11.0 µM 8% | [12]; at 1.2 µM -26% | [12]; at 3.7 µM 7% | [12]; at 11.0 µM 37% | [13]; at 1.2 µM -30% | [13]; at 3.7 µM -8% | [13]; at 11.0 µM 18% | [14]; [15] 40%
active: [1]; at 33.0 µM 81% | [1]; at 100.0 µM 97% | [2]; at 33.0 µM 89% | [2]; at 100.0 µM 97% | [3]; at 33.0 µM 83% | [3]; at 100.0 µM 99% | [4]; at 33.0 µM 76% | [4]; [16] 99% | [4]; at 50.0 µM 91% | [4]; at 100.0 µM 97% | [5]; at 33.0 µM 80% | [5]; [16] 99% | [5]; at 50.0 µM 91.9% | [5]; at 100.0 µM 98% | [6]; at 33.0 µM 71% | [6]; at 100.0 µM 97% | [7]; [16] 99% | [8]; at 100.0 µM 98% | [9]; [16] 99% | [10]; at 33.0 µM 88% | [10]; [16] 98% | [10]; at 100.0 µM 99% | [11]; at 33.0 µM 70% | [11]; at 100.0 µM 98% | [12]; at 33.0 µM 74% | [12]; at 100.0 µM 98% | [13]; at 33.0 µM 70% | [13]; at 100.0 µM 96% | [14]; [16] 99% | [14]; at 50.0 µM 90.2%
